The values below come from ChEMBL document CHEMBL3988442, “University of Dundee, Small-Polar-MMV Screening Library” (2021).

About 13,000 (27%) of roughly 48,000 compounds showed an effect of 50% or more. This is one part of the list.

The assay deals with Wolbachia pipientis. The experiment in a line: Anti-Wolbachia Cell-Based Screen. In kind it is functional. Also noted: scale not given: in the data most compounds retested in dose-response had high values. As to conditions: 5 µM.
As for `Fc1cnc(N2CCc3nnc(COc4ccccn4)n3CC2)nc1.O=C(O)C(F)(F)F`, the “Percent Effect” value is recorded as 2.887%.

As to `CN(Cc1nnc(C2CC2)n1C)C1CCN(Cc2ccccc2F)C1` (configuration not stated), the “Percent Effect” value was 2.374%.

`Cc1cnn(C2CN(C(C)c3nc(-c4ccccc4)no3)C2)c1` (configuration not stated): the “Percent Effect” value was -0.8523%.

For `Cc1cc(CN[C@H](C(N)=O)[C@@H](C)O)c(C)s1`, the “Percent Effect” value is listed as -13.15%.

Regarding `CC(=O)NCc1ccc(C(=O)N2CCCc3c(F)ccc(C)c32)o1`, the “Percent Effect” value worked out at -10.88%.

As to `COc1ccccc1NCC(=O)NCc1scnc1C`, the “Percent Effect” value is listed as -10.76%.

For the compound `Cc1nc2cc(O)nn2c(C)c1CCC(=O)NCc1cc(Br)cs1`, the “Percent Effect” value was found to be 111.2%.

On to `CS(=O)(=O)N1CCC(Oc2cnccn2)CC1`, for which the “Percent Effect” value is listed as -17.13%.

With `Cc1ccccc1C(=O)N1CCOC(c2ncc(CN(C)C)[nH]2)C1` (configuration not stated), the “Percent Effect” value stood at 53.49%.

On to `c1cncc(-c2noc(CNc3ncnc4c3CCNCC4)n2)c1`, for which the “Percent Effect” value is listed as 1.079%.

As for `Cc1cccc(C(=O)N2C[C@@H]3[C@H](CC(=O)Nc4cccnc4)[C@@H]3C2)n1.O=C(O)C(F)(F)F.O=C(O)C(F)(F)F`, the “Percent Effect” value is on record as -1.772%.

Turning to `CNC(=O)CC1CC2(CCNCC2)c2cc(F)ccc21` (configuration not stated), the “Percent Effect” value stood at 95.41%.

For `Cc1cc(CNC(=O)NC(C)c2ccccc2)no1` (configuration not stated), the “Percent Effect” value is -4.939%.

Consider `CNc1ccnc(N(C)Cc2cc(-c3cccs3)n[nH]2)n1`, for which the “Percent Effect” value is reported as 8.932%.

Regarding `CS(=O)(=O)c1snnc1C1CCN(Cc2ccc3nccnc3c2)CC1`, the “Percent Effect” value is reported as 138.8%.

Turning to `O=C(O)C(F)(F)F.O=C(O)c1cc(NS(=O)(=O)c2ccc(Cl)s2)ccc1N1CCOCC1`, the “Percent Effect” value was determined as 94.51%.

With `Cc1ccc(CN(CCCN2CCOCC2)Cc2cnn(C)c2)o1.O=C(O)CC(O)(CC(=O)O)C(=O)O`, the “Percent Effect” value was found to be 97.82%.

Take `COC(=O)[C@H]1C[C@@H](O)CCN1S(=O)(=O)c1c(C)cc(OC)c(C)c1C`: the “Percent Effect” value was found to be -13.15%.

Take `N#Cc1c(N)nc2c(c1-c1cnc(N3CCCC3)nc1)COCC2`: the “Percent Effect” value is reported as 84.51%.

As to `Cc1nc(C)n(CC2CCCN(Cc3noc(C)n3)C2)n1` (configuration not stated), the “Percent Effect” value came to 96.94%.

Turning to `CCN(CC1CCOC1)C(=O)c1cc(Cl)c2c(c1)OCO2` (configuration not stated), the “Percent Effect” value is recorded as -2.452%.

As for `O=C(c1ccn(-c2cccc(F)c2)n1)N1CCN(CC2CC2)CC1`, the “Percent Effect” value is recorded as 1.903%.

Turning to `COCCN1Cc2ccccc2C2(CCN(S(C)(=O)=O)CC2)C1`, the “Percent Effect” value came out at 109.9%.

As for `COCCOc1ccc(CNc2cnc3ccccc3n2)cn1`, the “Percent Effect” value turned out to be 132.7%.

In the case of `Cc1ccc(S(=O)(=O)NCCCN2CCC(O)CC2)c(F)c1`, the “Percent Effect” value is given as 10.81%.

As to `COc1nn(C)c2c1CCCN(S(=O)(=O)c1cccc(C)c1)C2`, the “Percent Effect” value is listed as 0.0765%.

As to `F[C@@H]1CN(CC2CC2)C[C@@H]1OCc1nc2ccccc2[nH]1`, the “Percent Effect” value is given as -1.846%.

`Cc1ccc2c(c1)C(NC(=O)N(C)C)CC21CCN(C)CC1.O=C(O)C(F)(F)F` (configuration not stated): the “Percent Effect” value amounted to 102.1%.

Take `CC(C)Cc1nc(NC(=O)c2cc(-c3cccnc3)n[nH]2)n[nH]1`: the “Percent Effect” value was determined as 127.5%.

For `CCc1cc(C(=O)N2CCC(Nc3ccc(C)nn3)CC2)sc1C`, the “Percent Effect” value is -9.138%.

`Cc1ccc(CN2CCn3c(COc4cccnc4)cnc3C2C)o1.O=C(O)C(F)(F)F.O=C(O)C(F)(F)F` (configuration not stated): the “Percent Effect” value is on record as 105.5%.

For `COc1cccc(COC(C)C(=O)NCc2nnc3n2CCC3)c1` (configuration not stated), the “Percent Effect” value is reported as 0.6682%.

With `CCNC(=O)NC(=O)CNC(C)(CC)c1nccs1` (configuration not stated), the “Percent Effect” value is 7.409%.

Turning to `CC(C)(C)NC(=O)CN1CCCN(Cc2cc(C#N)ccc2F)CC1`, the “Percent Effect” value turned out to be -2.969%.

Consider `CCOCCOC(C)C(=O)Nc1nccn1Cc1ccccc1` (configuration not stated), for which the “Percent Effect” value was found to be -11.15%.

In the case of `c1ccc2c(N3CCCCC3Cn3cncn3)ncnc2c1` (configuration not stated), the “Percent Effect” value is listed as -5.98%.

As for `Cc1ncsc1CCN(C)C(=O)CN1CCCCC1=O`, the “Percent Effect” value worked out at 17.08%.

For the compound `CCc1cc(CN2CCC(CCC(=O)Nc3ccccc3Cl)CC2)on1`, the “Percent Effect” value was 3.381%.

Turning to `O=C(C1CCOCC1)N1CCc2ncnc(-c3ccc(F)cc3)c2CC1`, the “Percent Effect” value came out at -7.65%.

Take `O=C(CC1=CCCCC1)NCCc1csc(N2CCCC2)n1`: the “Percent Effect” value is listed as -4.83%.

For `Cc1cnc(N2CCCC3(COCCN(c4nccs4)C3)C2)nc1` (configuration not stated), the “Percent Effect” value is -8.565%.

`O=C(c1cnc(-c2cccs2)s1)N1CCCC(n2cccn2)C1` (configuration not stated): the “Percent Effect” value amounted to 0.5894%.

As to `COc1cc(CNC(=O)Nc2nncs2)ccc1O`, the “Percent Effect” value is given as -8.608%.

As for `CCOCCC(=O)NCCNc1nccc(C(F)(F)F)n1`, the “Percent Effect” value is recorded as -1.225%.

Consider `COC(=O)CSCc1noc(-c2ccc(Cl)cc2)n1`, for which the “Percent Effect” value is given as 23.78%.

Turning to `CSc1ccc(C2CC(=O)Nc3c2c(=O)[nH]c2ncnn32)cc1` (configuration not stated), the “Percent Effect” value is given as -5.097%.

For the compound `CN1CCCN(C(=O)c2ccc3c(c2)nc(N2CCOCC2)n3C)CC1`, the “Percent Effect” value is listed as 16.47%.

Take `CC(C)[C@H]1COC(=O)N1CC(=O)N(C)CCCn1cccn1`: the “Percent Effect” value is -1.545%.

With `c1ccc(NCc2cn3c(n2)CN(Cc2ccoc2)CC3)nc1`, the “Percent Effect” value is on record as 6.648%.

`CC(C)N(CCNC(=O)c1[nH]nc2ccc(I)cc12)C(C)C`: the “Percent Effect” value is -4.489%.

With `CCCS(=O)(=O)N1C[C@@H](Oc2ccccn2)[C@H]2OCCC[C@H]21.O=C(O)C(F)(F)F`, the “Percent Effect” value was 4.768%.

With `CN(C)CCOCc1nnc2n1CCN(Cc1cccs1)CC2.O=C(O)C(F)(F)F.O=C(O)C(F)(F)F`, the “Percent Effect” value was determined as 101.6%.

As to `CC(C)Cc1noc(CN2CCN(CCO)CC2)n1`, the “Percent Effect” value is listed as -13.58%.

With `Cc1noc(CNc2cc3c(cc2Cl)OCCCO3)n1`, the “Percent Effect” value is on record as 2.534%.

Regarding `COCc1nc2cc(NCc3sc(C)nc3C)ccc2o1`, the “Percent Effect” value is given as 1.098%.

Turning to `Cc1ccc2c(c1)C1(CCNCC1)CN2C(=O)C(C)C`, the “Percent Effect” value was -27.38%.

In the case of `CCOc1ccc(Cl)cc1C(C(=O)O)N1CCC(CO)CC1` (configuration not stated), the “Percent Effect” value is -16.74%.
